# A selection: hits, their analogues and other compounds. The true share with any hit is near 3.5%.
# TEAD-YAP inh – TEAD-YAP interaction inhibition, primary screen, TEAD-YAP interaction inhibitor project, luminescence, HEK-TIYL cells; inhibition, % at 9.12 µM; 640,000 tested, 1.4% active; TEAD-Gal4/YAP UAS-luciferase luminescence; in the data active = inhibition above about 32%
# FBW7 act – FBW7 E3 ligase activators, primary screen, biochemical, AlphaScreen, human; F-box/WD repeat-containing protein 7 (Homo sapiens), Q969H0; AlphaScreen FBW7–phospho-cyclin E peptide binding, activator screen; normalized activity (activation), % at 26.1 µM; 650,000 tested, 0.13% active; in the data active = normalized activity above about 1.9%;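 also: purified mutant Fbw7 with reduced substrate affinity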
# MITF primary – MITF inhibitors, primary screen, biochemical, AlphaScreen, human; Microphthalmia-associated transcription factor (Homo sapiens), O75030; AlphaScreen MITF homodimerization, bead proximity signal; inhibition, % at 2.6 µM; 650,000 tested, 0.91% active; AID 1259374, 2018; in the data active = inhibition above about 50%
# Target sequence (O75030 whole entry, looked up): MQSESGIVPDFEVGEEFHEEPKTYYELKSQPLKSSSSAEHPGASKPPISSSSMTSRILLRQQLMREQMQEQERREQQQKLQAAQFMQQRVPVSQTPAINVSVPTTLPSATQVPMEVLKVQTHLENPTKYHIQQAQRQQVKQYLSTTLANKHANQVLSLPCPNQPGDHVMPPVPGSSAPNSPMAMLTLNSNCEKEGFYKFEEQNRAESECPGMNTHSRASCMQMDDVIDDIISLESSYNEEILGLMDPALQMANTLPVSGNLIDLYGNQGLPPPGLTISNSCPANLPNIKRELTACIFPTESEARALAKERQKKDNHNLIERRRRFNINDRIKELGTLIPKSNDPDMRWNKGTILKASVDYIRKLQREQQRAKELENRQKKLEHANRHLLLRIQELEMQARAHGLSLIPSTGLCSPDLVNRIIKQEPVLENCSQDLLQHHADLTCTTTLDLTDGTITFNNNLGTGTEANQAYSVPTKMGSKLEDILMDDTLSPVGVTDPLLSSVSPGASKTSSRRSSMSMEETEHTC
# GPR151 ag – activators of human GPR151, primary screen, cell-based, PathHunter beta-arrestin, luminescence. G-protein coupled receptor 151 (Homo sapiens), Q8TDV0. PathHunter beta-arrestin GPR151 cells. activation, % at 11.2 µM. 650,000 tested, 1% active. AID 1508602, 2020; in the data active = activation above about 4.9%
# GPR151 confirm – GPR151 activators, triplicate retest, confirmation, cell-based, PathHunter beta-arrestin, luminescence; activation, % at 11.2 µM; AID 1508609, 2020; shares compounds with GPR151 ag; 6,700 tested, under 10 active; GPR151 PathHunter beta-arrestin cells, 90 min; % of EA-reagent control over plate median;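 active = mean percent activation across replicates above the confirmation screen cutoff of 4.91%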
# GPR119 ag – GPR119 activators in beta-arrestin cells, counter-screen for GPR151 activator project, cell-based, PathHunter beta-arrestin, luminescence, triplicate; shares compounds with GPR151 ag; 90 min; 0 = compound-well median, 100 = enzyme-acceptor control; activation, % at 11.2 µM; 6,700 tested, 0.3% active; AID 1508611, 2020;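 active = mean percent activation in the counterscreen above 29.09%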;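 also: counterscreen on off-target GPR119 to flag nonselective hits from the GPR151 activator screen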
# Numbers stand for hits; i = inactive; nt = no result shown; ! = a repeat was not active.
SMILES,TEAD-YAP inh,FBW7 act,MITF primary,GPR151 ag,GPR151 confirm,GPR119 ag
NC(=O)c1ccsc1NC(=O)CSc1ccc(Cl)cc1,i,i,i,9.5,i,i
O=[N+]([O-])c1cccc(C=Nc2ccc(F)cc2)c1O,i,i,i,i,nt,nt
O=C(NCCc1nc(-c2ccncc2)n[nH]1)C1(c2ccccc2)CCCC1,i,i,i,5.9,i,i
COc1cccc(C(=O)Nc2cc(=O)n(C)c(=O)n2C)c1,i,i,i,10,i,i
O=C(COC(=O)c1ccco1)Nc1ccc2c(c1)OCO2,i,i,i,5.5,i,i
CCOc1ccccc1NC(=O)c1sc2ncn(Cc3ccccc3Cl)c(=O)c2c1C,i,i,i,i,nt,nt
O=C(Nc1nc2ccccc2n1Cc1ccccc1Cl)c1ccccc1,i,i,i,i,nt,nt
CCN1C=CC=C/C1=C1\SC(=S)N(C)C1=O,i,i,i,7.3,i,i
CC1(C2CCN(C(=O)c3cccc(F)c3F)CC2)NC(=O)N(Cc2ccncc2)C1=O (stereo unspecified),i,i,i,i,nt,nt
Nc1c(-c2ccccc2)c(-c2ccccc2)nn1Cc1ccccc1,i,i,i,6.9,i,i
O=c1oc(-c2ccccc2O)nc2ccccc12,i,i,i,i,nt,nt
COc1ccc(Cn2nccc2N)cc1OC,i,i,i,14,i,i
COc1ccc(CN2CCN(C(=O)c3ccccc3)CC2)cc1Br,i,i,i,i,nt,nt
CCc1cc(=O)oc2cc(OC(=O)c3ccco3)ccc12,i,i,i,6.8,i,i
CCSc1nc2sc3c(c2c(=O)n1Cc1ccccc1)CCC(C(C)(C)C)C3 (stereo unspecified),i,i,i,i,nt,nt
CCc1nc2c(Cl)cc(Cl)cc2c(=O)o1,i,i,i,i,nt,nt
COc1ccc(CN2CCN(c3ccccn3)CC2)c(OC)c1OC,i,i,i,i,nt,nt
NC(=O)N/N=C\c1cccc([N+](=O)[O-])c1,i,i,i,7.6,i,i
CCCCOc1ccc(C(=O)Oc2coc(CSc3ncccn3)cc2=O)cc1,i,i,i,i,nt,nt
COc1ccc(OCC(=O)O/N=C(\N)c2ccc(OC)c(OC)c2)cc1,i,i,i,8.2,i,i
COC(=O)Cc1c(C)c2ccc(OC(=O)c3ccco3)cc2oc1=O,i,i,i,9.0,i,i
O=C(O)c1ccccc1C(=O)NNc1ncnc2ccccc12,i,i,i,i,nt,nt
CC1(C(=O)NNC(=O)Nc2cccc([N+](=O)[O-])c2)CC1(Cl)Cl (stereo unspecified),i,i,i,6.4,i,i
Cc1ccc(S(=O)(=O)N2CC3=Cc4ccccc4Oc4cc([N+](=O)[O-])cc2c43)cc1,i,i,i,i,nt,nt
O=C(Nc1cc(-c2ccncc2)c[nH]c1=O)C1CC1,i,i,i,i,nt,nt
SMILES,TEAD-YAP inh,FBW7 act,MITF primary,GPR151 ag,GPR151 confirm,GPR119 ag
CN1CCC(=NNC(=O)c2ccc(CN3c4cccc5cccc(c45)S3(=O)=O)cc2)CC1,i,i,i,6.0,i,i
O=C(Cc1cccs1)Nc1nnc(SCc2ccccc2)s1,i,i,i,5.1,i,i
O=C1CC(c2ccc(Cl)cc2)=NO1,i,i,i,i,nt,nt
Cc1cc(=O)[nH]c(NCCc2ccccc2)n1,i,i,i,i,nt,nt
COC(=O)C1=C(C)NC2=C(C(=O)CC(c3ccccc3Cl)C2)C1c1ccc([N+](=O)[O-])cc1 (stereo unspecified),i,i,i,i,nt,nt
Cc1c(C(=O)O)[nH]c2c1C(=O)CC(c1ccccc1)C2 (stereo unspecified),i,i,i,i,nt,nt
CCOc1ccccc1CNc1sc2c(c1C(=O)Nc1ccc(OC)cc1OC)CCC2,i,i,i,10.8,i,i
O=[N+]([O-])c1cccc(S(=O)(=O)NCc2ccc(F)cc2)c1,i,i,i,9.0,i,i
Cc1ccc(/C(N)=N/OC(=O)CCc2ccccc2)cc1,i,i,i,5.0,i,i
COc1ccc(Nc2c(-c3ccc(C)cc3)c(=O)c2=O)cc1,i,i,i,i,nt,nt
CCc1ccc(C2C(C#N)=C(N)N(c3ccc(OC)cc3)C3=C2C(=O)CCC3)cc1 (stereo unspecified),i,i,i,i,nt,nt
O=C(NCCCn1ccnc1)NC(C(F)(F)F)C(F)(F)F,i,i,i,i,nt,nt
CCOC(=O)c1c(NC(=O)c2nn(C)cc2[N+](=O)[O-])sc2c1CCCC2,i,i,i,i,nt,nt
CCCNC(=O)CNC(=O)CNC(=O)OCc1ccccc1,i,i,i,i,nt,nt
Cc1sc2ncnc(SCC(=O)N(C)Cc3ccccc3)c2c1C,i,i,i,i,nt,nt
COc1ccc2c(c1)c(-c1csc(N)n1)c(C)n2C,i,i,i,i,nt,nt
O=C(CN(Cc1ccc(F)cc1)S(=O)(=O)c1ccccc1)Nc1cccc([N+](=O)[O-])c1,i,i,i,5.1,i,i
CCOC(=O)c1c(C)nc2c(c1C)/C(=N/O)CC(C)(C)C2,i,i,i,5.0,i,i
Cc1ccc(/C=C/C(=O)Nc2ccc(F)cc2)cc1,i,i,i,i,nt,nt
O=C(CSc1ccc(F)cc1)Nc1ccc(Cl)c(N2CCCS2(=O)=O)c1,i,i,i,12,i,i
COC(=O)c1c(NC(=O)c2ccc([N+](=O)[O-])cc2)sc(C(=O)N2CCOCC2)c1C,i,i,i,5.5,i,i
CCOC(=O)c1c(NC(=O)COc2ccc3c(c2)OCO3)sc2c1CCCC2,i,i,i,5.4,i,i
O=C(Nc1ccccc1[N+](=O)[O-])c1cc(Br)ccc1Cl,i,i,i,5.9,i,i
O=C(Cn1cncn1)c1ccc(Cl)cc1,i,i,i,7.8,i,i
COc1cccc(CN2CCN(C(=O)c3cc(Br)cs3)CC2)c1,i,i,i,5.8,i,i
CCOC(=O)C1C(=O)C=C(c2ccc(C)cc2)CC1c1ccccc1OCC (stereo unspecified),i,i,i,5.3,i,i
Cc1ccccc1C(=O)On1c(-c2ccc(Cl)c([N+](=O)[O-])c2)nc2ccccc2c1=O,i,i,i,5.8,i,i
